Compound activity (PubChem BioAssay)
The list is not random: actives were taken first. Their share in the collection is about 2.5%.
Rce1 inhib – yeast Rce1p protease inhibitors, primary screen, biochemical, fluorescence, cell-free homogeneous; CAAX prenyl protease 2 (Saccharomyces cerevisiae (strain ATCC 204508 / S288c)), Q03530; yeast membranes, quenched prenylated peptide cleavage fluorescence; calls only; 290,000 compounds, 0.27% hits; AID 2563, 2010;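 active means fall in fluorescence gain of 50% or more versus controls, with final raw signal at or below 3038400; inconclusive means same 50% fall but final raw signal above 3038400; inactive means fall in fluorescence gain under 50%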
Target sequence (Q03530 whole entry, looked up): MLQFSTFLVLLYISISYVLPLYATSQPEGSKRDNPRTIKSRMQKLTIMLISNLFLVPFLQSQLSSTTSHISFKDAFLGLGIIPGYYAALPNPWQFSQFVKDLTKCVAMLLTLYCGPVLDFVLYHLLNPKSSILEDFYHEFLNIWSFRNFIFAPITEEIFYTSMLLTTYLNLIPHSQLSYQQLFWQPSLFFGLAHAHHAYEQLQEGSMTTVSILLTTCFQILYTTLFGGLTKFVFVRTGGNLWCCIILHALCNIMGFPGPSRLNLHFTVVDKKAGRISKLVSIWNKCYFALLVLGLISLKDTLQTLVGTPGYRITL
UBC13 inh – UBC13 polyubiquitin chain formation inhibitors, primary screen, biochemical, TR-FRET, uHTS; AID 485273, 2010; 330,000 compounds, 0.47% hits; inhibition, % at 20 µM; in the data active means inhibition above about 45%, passing the limit was not always enough; inconclusive means no clear call, values can overlap the other calls
Target sequence (P61088 whole entry, looked up): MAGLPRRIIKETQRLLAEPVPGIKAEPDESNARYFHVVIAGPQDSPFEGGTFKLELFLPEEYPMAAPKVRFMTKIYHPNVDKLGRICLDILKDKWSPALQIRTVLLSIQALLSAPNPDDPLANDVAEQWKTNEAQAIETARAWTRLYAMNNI
MEKK3 PB1 HTS – modulators of MEKK3-MEK5 PB1 binding, primary screen, biochemical, wildtype MEKK3, multiplex bead flow cytometry, Alexa488-MEK5. Mitogen-activated protein kinase kinase kinase 3 (Homo sapiens), Q99759. bead-based flow cytometry, Alexa488-MEK5 binding to MEKK3; actives lie on both sides; 0 = blocked by unlabeled MEK5, 100 = vehicle. binding response (% of control), % at 10 µM. 290,000 compounds, 1.4% hits. AID 1529, 2009;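 active means binding response more than 3 SD above or below the average of its plate-row segment, actives on both sides; inconclusive means wells at one plate position flagged as instrument error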;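 further: Alexa488 bead fluorescence after subtracting the streptavidin-only scavenger bead signal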
MEKK2 WT-MEK5 – modulators of MEK5 binding to wildtype MEKK2, primary screen, biochemical, multiplex bead flow cytometry, Alexa488-MEK5; Mitogen-activated protein kinase kinase kinase 2 (Homo sapiens), Q9Y2U5; Alexa488-MEK5 binding to MEKK2 WT; actives lie on both sides; binding response (% of control), % at 10 µM; 290,000 compounds, 1.1% hits; in the data active means binding response below about 67% or above about 130%; inconclusive means no clear call, values can overlap the other calls; inactive means in between
MEKK2mut PB1 HTS – MEK5 binding signal on mutant MEKK2 PB1, primary screen, biochemical, multiplex bead flow cytometry, Alexa488-MEK5. 290,000 compounds, 0.35% hits. Alexa488-MEK5 binding to MEKK2 mutant. percent response, % at 10 µM; in the data active means percent response above about 24%, passing the limit was not always enough
Casp3 UBC13 ctr – CASP3 inhibitor validation, counterassay for project on UBE2N polyubiquitination blockers, biochemical, one dose | Recombinant caspase-3, Caspase-Glo 3/7 luminescence, 60 min | 1,400 compounds, 4% hits | inhibition, % at 20 µM | shares compounds with UBC13 inh;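 active means mean inhibition across replicates above about 26%, limit read from the data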
UBC13 conf – UBC13 polyubiquitination inhibitors, single-point retest, confirmation, biochemical, TR-FRET, single concentration. AID 488859, 2010. shares compounds with UBC13 inh. 1,400 compounds, 68% hits. inhibition, % at 10 µM; in the data active means inhibition above about 45%; inconclusive means no clear call, values can overlap the other calls
Numbers stand for hits; - = inactive; ? = inconclusive; . = not tested or not shown; + = active, no number.

SMILES	Rce1 inhib	UBC13 inh	MEKK3 PB1 HTS	MEKK2 WT-MEK5	MEKK2mut PB1 HTS	Casp3 UBC13 ctr	UBC13 conf
CCn1cc(C(=O)O)c(=O)c2cc(F)c(N3CCN(C)CC3)cc21	-	-	-	-	-	.	.
FC(F)(F)c1cc(CCN2CCNC[C@@H]2c2ccccc2)cc(C(F)(F)F)c1	.	66	.	.	.	-	62
c1ccc2c(C[C@@H]3CNCCN3CCC34CC5CC(CC(C5)C3)C4)cccc2c1	.	50	.	.	.	-	53
CCOC(=O)c1c(NC(=O)COc2ccccc2C#N)sc2c1CC(C)(C)NC2(C)C	-	76	-	134	-	-	105
Cc1cc(C(C)(C)CC(C)(C)C)ccc1OCCOCC[N+](C)(C)Cc1ccccc1	.	100	.	.	.	-	105
CCN1CCN(Cc2ccc(NC(=O)c3ccc(C)c(NC(=O)c4nccn4C)c3)cc2C(F)(F)F)CC1	-	-	-	-	-	.	.
CCOc1ccccc1NC(=O)C(OC(=O)c1ccc(O)cc1)c1ccccc1 (stereo unspecified)	-	78	-	-	-	-	89
O=C(CSC1=NS(=O)(=O)c2ccccc21)Nc1ccccc1	-	47	-	-	-	-	-
CN1Cc2c(N3CCOCC3)nc3sc(C(=O)c4ccc(Br)cc4)c(N)c3c2CC1(C)C	-	51	-	-	-	-	85
Cc1onc(-c2ccccc2Cl)c1C(=O)O/N=C(\N)c1ccccc1	-	-	-	-	-	.	.
C#CCOCCOCCOCCNc1nc(N2CCN(C(=O)CCCCCCCCCCNC(=O)Cn3cc(C[C@@H](C)O)nn3)CC2)nc(N2CCN(C(=O)CCCCCCCCCCNC(=O)[C@@H](CCSC)n3cc(CCO)nn3)CC2)n1	.	-	.	.	.	.	.
COc1ccc(-c2noc(CCC(=O)NCCCN3CCC(Cc4ccccc4)CC3)n2)cc1	-	90	-	-	-	-	106
CC1(C)CC2CC(C)(CN2S(=O)(=O)c2cccc(C(N)=O)c2)C1 (stereo unspecified)	.	-	.	.	.	.	.
O=C(Cn1cc(C(=O)c2cccs2)c2ccccc21)NC1CCCCC1	-	61	-	-	-	-	-
Cc1ccc(-c2csc3nc4c5ccccc5c(NCCCN(C)C)nn4c(=O)c23)cc1	+	97	-	195	65	-	100
COc1ccc(CC(=O)N(C)CC(=O)Nc2ccccc2Cl)cc1S(=O)(=O)N1CCOCC1	.	52	.	.	.	-	-
O=C(CCCCCN1C(=O)c2cccc3cccc(c23)C1=O)NCCO	-	47	-	-	-	-	-
Fc1ccc(COc2ccc(Br)cc2CNCc2ccncc2)cc1	-	-	-	-	-	.	.
CC(C)(C)CN1CCNC[C@H]1Cc1cccc2ccccc12	-	47	.	.	.	-	-
CC1CN(C(=O)CN2C(=O)c3ccccc3C2=O)CC(C)O1 (stereo unspecified)	-	-	-	-	-	.	.
CCOC(=O)CC1C(=O)NCCN1c1nc2ccc(C)cn2c(=O)c1/C=C1\SC(=S)N(C(C)CC)C1=O (stereo unspecified)	-	-	-	-	-	.	.
CCC(C(=O)NC1CCCC1)N(C(=O)c1snc(C(N)=O)c1N)c1ccc(OC)cc1 (stereo unspecified)	-	52	-	-	-	-	62
CCOc1cc(/C=C/C(=O)Nc2ccc(C(=O)NCCN(CC)CC)cc2)ccc1OCC(C)C	-	78	-	138	-	-	96
Clc1ccccc1-c1nnc(-c2ccccc2Cl)o1	-	-	-	-	-	.	.
CC1CC(C)CN(CCCNC(=O)c2cc3c(=O)[nH]c4ccccc4c3n2C)C1 (stereo unspecified)	-	-	-	-	-	.	.
SMILES	Rce1 inhib	UBC13 inh	MEKK3 PB1 HTS	MEKK2 WT-MEK5	MEKK2mut PB1 HTS	Casp3 UBC13 ctr	UBC13 conf
COc1ccc(-c2csc(NC(=O)C3CC(=O)N(Cc4ccccc4)C3)n2)cc1OC (stereo unspecified)	-	-	-	-	-	.	.
O=c1oc2ccccc2c2c1SC(C(F)(F)F)C2 (stereo unspecified)	-	-	-	-	-	.	.
CCOc1ccc2c(c1)S/C(=C\c1cccs1)C(=O)N2	-	-	-	-	-	.	.
CCN(Cc1ccccc1)C(=O)CCS(=O)(=O)c1ccc2c(c1)CCN2C(C)=O	-	-	-	-	-	.	.
CCN(CC)S(=O)(=O)c1cccc(C(=O)NC(C)C(c2cccs2)N2CCCC2)c1 (stereo unspecified)	-	-	-	-	-	.	.
CCn1c(COc2cccc(OC)c2)nnc1SCC(=O)NC1CCCC1	-	-	-	-	-	.	.
CC(C)(C)c1ccc(OCc2ccc(C(=O)NCc3cccnc3)o2)cc1	-	-	-	-	-	.	.
CC(C)c1cc(C(=O)N2CCCC(Nc3ccc(F)cc3)C2)n[nH]1 (stereo unspecified)	-	-	-	-	-	.	.
Cc1c(NC(=O)c2cccc(NC(=O)COc3cccc(Br)c3)c2)c(=O)n(-c2ccccc2)n1C	.	-	.	.	.	.	.
C=CCn1c(NC(=O)c2ccc(C)cc2)nc2ccccc21	-	46	-	-	-	-	?
NC(CO)C(=O)NNCc1ccc(O)c(O)c1O (stereo unspecified)	-	48	-	-	-	-	-
COc1cc(/C=N/NC(=O)c2sc(N)c(C#N)c2C)ccc1O	-	51	-	-	-	-	56
O=C(CCNC(=O)c1ccccc1)Nc1cccnc1	-	-	-	-	-	.	.
Cc1cccc(N(C(=O)c2snc(C(N)=O)c2N)C(C(=O)NC2CCCC2)c2ccco2)c1 (stereo unspecified)	-	79	-	-	-	-	76
FC(F)(F)c1cc(CCN2CCNC[C@@H]2CC2CCCCC2)cc(C(F)(F)F)c1	.	87	.	.	.	-	97
CC(C(=O)NC1CCCC1)N(C(=O)c1snc(C(N)=O)c1N)c1ccc2c(c1)OCCO2 (stereo unspecified)	-	72	-	-	-	-	72
COc1ccc(CN(C)C(=O)Cc2ccc(OC)c(S(=O)(=O)N3CCOCC3)c2)cc1OC	.	101	.	.	.	-	109
Nc1nc(N)nc(-c2cc(C(F)(F)F)ccc2Cl)n1	.	51	.	.	.	-	-
O=C(NCCC1=CCCCC1)Nc1ccc2nsnc2c1	-	-	-	-	-	.	.
